Structures are written as SMILES. Values joined by “and” are separate entries in the source; they are usually repeats but may differ in a detail not shown here. Equal values may be shown once. Results filed as inconclusive are left out. Some compounds were tested as several samples or in several runs, with calls that do not always agree. Active and inactive are the calls of the source. Unless noted, calls follow the shape of the dose curve; as a rule, active = well fitted curve in the direction sought with a large enough effect in the repeat runs; inconclusive = weak or mixed curves; inactive = no such curve, though single readings can be large; an effect the other way counts as inactive or inconclusive.

These results are taken from PubChem BioAssay (Tox21).

Assay [1] is described as follows: qHTS assay to test for compound auto fluorescence at 535 nm (green) in HEK293 cells (AID 720680).
Assay [2] can be described thus: qHTS assay to test for compound auto fluorescence at 460 nm (blue) in HEK293 cell free culture (AID 720681). The method, boiled down:
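Blue fluorescence (Ex 405/Em 460 nm, triamterene-equivalent) was read immediately after pin transfer of compound or DMSO into medium (DMEM, 10% FBS) without cells.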

Assay [3] can be described thus: qHTS assay to test for compound auto fluorescence at 590 nm (red) in HEK293 cell free culture (AID 720683). The method, boiled down:
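Red-channel autofluorescence of compounds in culture medium (DMEM, 10% FBS), no cells, measured at 540/590 nm. Rose Bengal sodium is the reference fluorophore for equivalence.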

Assay [4] is described as follows: qHTS assay to test for compound auto fluorescence at 590 nm (red) in HepG2 cell free culture (AID 720684). An outline of the steps:
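No cells present: MEM + 10% FBS only. Compound pinned in, red label read (540/590 nm). Activity = fluorescence equivalent to Rose Bengal sodium.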
(In general: In qHTS, concentration-response curves come from the screen itself.)

The nature of assay [5]: qHTS assay to test for compound auto fluorescence at 460 nm (blue) in HepG2 cell free culture (AID 720685). An outline of the steps: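 Cell-free plates of MEM plus 10% FBS received 23 nL compound or DMSO vehicle; blue-channel (405/460 nm) intensity scored against triamterene as reference fluorophore.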
Assay [6] in a line: qHTS assay to test for compound auto fluorescence at 535 nm (green) in HepG2 cell free culture (AID 720686).
The nature of assay [7]: qHTS assay to test for compound auto fluorescence at 460 nm (blue) in HepG2 cells (AID 720687). An outline of the steps: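 Blue-channel autofluorescence (Ex/Em 405/460 nm, triamterene-equivalent) was measured after 1 hr compound exposure at 37 C, 5% CO2. Cells were HepG2, plated overnight at 37 C in MEM plus 10% FBS.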
Assay [8] has as its target Glucocorticoid receptor (Homo sapiens) (UniProt P04150). As to the kind of experiment: qHTS assay to identify small molecule agonists of the glucocorticoid receptor (GR) signaling pathway (AID 720691; active = well fitted activation curve with a large enough effect in the signal ratio in the repeat runs, not every such curve was filed as active; the % refers to the signal ratio). An outline of the steps:
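HeLa GR-bla reporter line; cells pre-incubated 4 h, compound in DMSO 18 h at 37 C; LiveBLAzer B/G FRET substrate 2 h RT; fluorescence intensity read-out.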

Assay [9] shares this target. Put plainly: qHTS assay to identify small molecule antagonists of the glucocorticoid receptor (GR) signaling pathway (AID 720692; active = well fitted inhibition curve with a large enough effect in the signal ratio in the repeat runs, not every such curve was filed as active; the % refers to the signal ratio). The method, boiled down: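 Read-out: beta-lactamase FRET substrate fluorescence, 2 h at room temperature, in HeLa cells stably carrying a GRE-driven bla reporter. Compounds were co-incubated with 5 nM dexamethasone agonist (final) for 18 h at 37 C.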

Assay [10] can be described thus: qHTS assay to identify small molecule antagonists of the glucocorticoid receptor (GR) signaling pathway - cell viability counter screen (AID 720693). Also: nearly all actives have a fitted effect of over 55% in size. Also: potency is read from the fitted curve at half-maximal effect.
A short description of assay [11]: qHTS assay to identify small molecule antagonists of the androgen receptor (AR) signaling pathway - cell viability counter screen (AID 743033; also: nearly all actives have a fitted effect of over 45% in size; also: potency is read from the fitted curve at half-maximal effect).
Assay [12] can be described thus: qHTS assay to identify small molecule antagonists of the androgen receptor (AR) signaling pathway using the MDA cell line - cell viability counter screen (AID 743041; also: nearly all actives have a fitted effect of over 45% in size). An outline of the steps: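 Using the breast carcinoma line MDA-kb2 AR-luc, test chemicals were co-incubated with R1881 for 16 h; CellTiter-Fluor reagent, added at 15.5 h, provided a fluorescence measure of live cells.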

Assay [13] in a line: qHTS assay to identify small molecule antagonists of the thyroid receptor (TR) signaling pathway - cell viability counter screen (AID 743064). Also: nearly all actives have a fitted effect of over 50% in size. Also: potency is read from the fitted curve at half-maximal effect. An outline of the steps:
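Rat GH3 pituitary tumor cells stably expressing two TR response elements driving luciferase were plated, rested 4 h, then dosed with library compounds and T3 (1 nM final). After 23.5 h at 37 °C, CellTiter-Fluor was added for 30 min and fluorescence recorded.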

Assay [14] is described as follows: qHTS assay for identifying genotoxic compounds that show differential cytotoxicity against isogenic chicken DT40 cell lines with known DNA damage response pathways - wild type cell line (AID 743012). Also: nearly all actives have a fitted effect of over 60% in size. Also: potency is read from the fitted curve at half-maximal effect. An outline of the steps:
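CellTiter-Glo luminescence readout of viability in wild type DT40 cells after 40 h compound exposure at 37 C/5% CO2; 300 cells/well; reagent incubated 30 min at room temperature before reading.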

Assay [15] in a line: qHTS assay for identifying genotoxic compounds that show differential cytotoxicity against isogenic chicken DT40 cell lines with known DNA damage response pathways - Rad54/Ku70 mutant cell line (AID 743015). Also: nearly all actives have a fitted effect of over 60% in size. Also: potency is read from the fitted curve at half-maximal effect.
Assay [16] in a line: qHTS assay for identifying genotoxic compounds that show differential cytotoxicity against isogenic chicken DT40 cell lines with known DNA damage response pathways - Rev3 mutant cell line (AID 743014). Also: potency is read from the fitted curve at half-maximal effect; nearly all actives have a fitted effect of over 55% in size.
In assay [17] the target is Androgen receptor (Homo sapiens) (UniProt P10275). As to the kind of experiment: qHTS assay to identify small molecule agonists of the androgen receptor (AR) signaling pathway (AID 743036; active = well fitted activation curve with a large enough effect in the signal ratio in the repeat runs, with a control signal flat, not every such curve was filed as active; the % refers to the signal ratio). An outline of the steps:
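Quantitative HTS of the Tox21 10K library in HEK293 cells bearing a stably integrated UAS-controlled beta-lactamase reporter. Compound exposure lasted 16 h at 37C. Reporter activity was detected by FRET substrate fluorescence after 2 h at room temperature.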

For assay [18] the target is unchanged. Put plainly: qHTS assay to identify small molecule antagonists of the androgen receptor (AR) signaling pathway using the MDA cell line (AID 743042; also: nearly all actives have a fitted effect of over 55% in size; also: potency is read from the fitted curve at half-maximal effect). An outline of the steps:
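Antagonist mode: compounds plus R1881 agonist added to MDA-kb2 AR-luc cells, incubated 16 h at 37C. Luciferase reporter luminescence quantified, with multiplexed CellTiter-Fluor readout for cell viability.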

The target is the same in assay [19]. As to the kind of experiment: qHTS assay to identify small molecule antagonists of the androgen receptor (AR) signaling pathway (AID 743035; active = well fitted inhibition curve with a large enough effect in the signal ratio in the repeat runs, not every such curve was filed as active; the % refers to the signal ratio). The method, boiled down:
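AR-bla HEK293 reporter cells; 4 h settle at 37C/5% CO2; compound + R1881 agonist, 16 h at 37C; LiveBLAzer B/G FRET substrate 2 h RT; fluorescence intensity read. qHTS format.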

Glucocorticoid receptor (Homo sapiens), sequence (P04150 whole entry, looked up): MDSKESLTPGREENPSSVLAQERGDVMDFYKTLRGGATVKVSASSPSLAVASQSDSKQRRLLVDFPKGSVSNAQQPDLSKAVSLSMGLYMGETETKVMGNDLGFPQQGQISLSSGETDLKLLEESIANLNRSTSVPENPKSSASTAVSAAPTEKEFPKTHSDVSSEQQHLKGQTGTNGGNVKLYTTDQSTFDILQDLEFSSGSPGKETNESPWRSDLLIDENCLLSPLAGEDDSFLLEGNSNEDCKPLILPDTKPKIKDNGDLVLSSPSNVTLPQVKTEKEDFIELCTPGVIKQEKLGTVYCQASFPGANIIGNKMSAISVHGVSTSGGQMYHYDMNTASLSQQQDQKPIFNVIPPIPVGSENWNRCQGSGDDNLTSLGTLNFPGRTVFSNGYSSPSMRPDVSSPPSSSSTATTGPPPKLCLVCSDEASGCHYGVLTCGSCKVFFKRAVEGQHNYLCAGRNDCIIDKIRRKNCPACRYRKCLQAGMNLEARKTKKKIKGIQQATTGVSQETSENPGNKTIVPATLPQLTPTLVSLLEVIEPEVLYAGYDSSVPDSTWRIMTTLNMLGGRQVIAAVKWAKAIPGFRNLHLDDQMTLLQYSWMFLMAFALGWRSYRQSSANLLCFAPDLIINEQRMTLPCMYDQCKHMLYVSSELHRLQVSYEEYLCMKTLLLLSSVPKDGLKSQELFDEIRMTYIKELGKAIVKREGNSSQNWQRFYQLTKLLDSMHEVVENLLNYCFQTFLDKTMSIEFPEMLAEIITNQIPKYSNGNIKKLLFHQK
Androgen receptor (Homo sapiens), sequence (P10275 whole entry, looked up): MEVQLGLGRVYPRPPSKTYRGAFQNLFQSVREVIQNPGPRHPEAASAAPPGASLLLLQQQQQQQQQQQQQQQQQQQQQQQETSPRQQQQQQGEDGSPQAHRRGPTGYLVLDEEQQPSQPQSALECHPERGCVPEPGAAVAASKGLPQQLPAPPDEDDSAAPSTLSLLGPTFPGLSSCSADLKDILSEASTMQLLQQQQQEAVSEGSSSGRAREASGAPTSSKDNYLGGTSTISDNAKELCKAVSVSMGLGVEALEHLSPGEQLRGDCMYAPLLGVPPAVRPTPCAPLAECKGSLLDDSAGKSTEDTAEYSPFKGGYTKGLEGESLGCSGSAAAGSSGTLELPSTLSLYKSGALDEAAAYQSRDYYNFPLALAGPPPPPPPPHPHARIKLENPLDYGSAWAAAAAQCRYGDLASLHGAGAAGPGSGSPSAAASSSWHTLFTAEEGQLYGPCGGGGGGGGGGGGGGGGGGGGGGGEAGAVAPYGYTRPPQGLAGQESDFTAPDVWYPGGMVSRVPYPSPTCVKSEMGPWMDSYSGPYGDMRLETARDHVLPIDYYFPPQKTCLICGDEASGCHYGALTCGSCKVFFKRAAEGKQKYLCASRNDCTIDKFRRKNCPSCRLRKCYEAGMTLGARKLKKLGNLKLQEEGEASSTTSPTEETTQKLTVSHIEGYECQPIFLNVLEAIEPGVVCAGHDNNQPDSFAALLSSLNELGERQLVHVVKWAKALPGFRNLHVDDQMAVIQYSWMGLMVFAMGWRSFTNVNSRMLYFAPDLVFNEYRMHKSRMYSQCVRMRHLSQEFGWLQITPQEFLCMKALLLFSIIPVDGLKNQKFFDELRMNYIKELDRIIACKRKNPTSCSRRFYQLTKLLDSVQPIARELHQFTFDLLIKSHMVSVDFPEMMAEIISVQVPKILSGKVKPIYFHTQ

With `O=C(O[C@@H]1Cc2c(O)cc(O)cc2O[C@@H]1c1cc(O)c(O)c(O)c1)c1cc(O)c(O)c(O)c1`, the Potency result in assay [1], in assay [2], in [5], in assay [6], in assay [7] and in assay [8] was “inactive” each time. For the same compound, the Potency entry in [9], in assay [10], in assay [11] and in [12] was “inactive” in each case. In addition, the result in assay [3] and in assay [4] was inactive. Further, the Potency in assay [13] was 48.7 µM (active) and 52.5 µM (active).
Regarding `O=S(=O)(O)c1ccc2nc(-c3ccccc3)[nH]c2c1`, the Potency result in [1], in [2], in [5], in [6], in [11] and in [12] was “inactive” each time. Besides, the Potency entry in [13] was “inactive”. The result in [3] and in assay [4] was inactive. In addition, the Potency in assay [10] is 20.8 µM (active); in assay [14], “inactive and 46.2 µM (active)”; in assay [15] it was 58.2 µM (active).
Regarding `CCCNC(C)C(=O)Nc1ccccc1C` (stereo not drawn), the Potency result in assay [1], in assay [2], in assay [5], in assay [7], in assay [8] and in assay [9] was “inactive” in each case. Also, the Potency result in assay [10], in [14], in [15], in assay [11], in [12] and in [13] was “inactive” in each case. Further, the outcome in assay [3] and in [4] was inactive.
For the compound `Oc1ccc(Cl)cc1Cc1cc(Cl)ccc1O`, the Potency result in [1], in [2], in [5], in assay [7], in assay [17] and in assay [12] was “inactive” each time. For the same compound, the call in assay [3] and in [4] was inactive. Also, the Potency in assay [10] is 39.6 µM (active) and 34.7 µM (active); in assay [14] it was 23.7 µM (active) and 39.3 µM (active) and 21.7 µM (active); in [16] it was 16.8 µM (active) and 31.2 µM (active) and 10.9 µM (active); in assay [15], 16.8 µM (active) and 31.2 µM (active) and 12.2 µM (active); in assay [11] it was 19.8 µM (active) and 11 µM (active); in assay [18], 27.8 µM (active) and 38.6 µM (active). In assay [13], the Potency was 18.8 µM (active) and 15.6 µM (active) and 27.3 µM (active).
In the case of `Cc1cc(Cc2cc(C)cc(C(C)(C)C)c2O)c(O)c(C(C)(C)C)c1`, the Potency result in assay [1], in assay [2], in assay [5], in [6] and in assay [7] was “inactive” throughout. For the same compound, the compound was called inactive in [3] and in assay [4]. Further, the Potency was 12.4 µM (active) and 13.8 µM (active) in assay [10]; 15.4 µM (active) and 17.2 µM (active) in assay [14]; 9.74 µM (active) and 15.4 µM (active) in assay [15]; 22 µM (active) in [11]; 15.4 µM (active) and 12.2 µM (active) in [13].
Regarding `CC(C)(C)c1ccc(O)c(C(C)(C)C)c1`, the Potency result in assay [1], in [2], in [5], in assay [6], in assay [7] and in [12] was “inactive” each time. Besides, the compound was called inactive in [3] and in [4]. In addition, the Potency in assay [14] was 27.3 µM (active); in [16], 27.2 µM (active) and 24.3 µM (active); in assay [15], 30.5 µM (active) and 27.3 µM (active); in assay [13] it was 27.2 µM (active) and 30.6 µM (active).
In the case of `CCOc1ccc2c(c1)C(C)=CC(C)(C)N2`, the Potency result in assay [1], in assay [2], in assay [5], in assay [6], in assay [7] and in assay [10] was “inactive” each time. For the same compound, the Potency result in [11], in assay [19], in [12], in [18] and in assay [13] was “inactive” throughout. The result in [3] and in assay [4] was inactive. The Potency is 13.3 µM (active) and 13.7 µM (active) in assay [14]; 21.1 µM (active) and 54.2 µM (active) and 15.4 µM (active) in assay [15].
